Measured values taken from ChEMBL document CHEMBL3988442, “University of Dundee, Small-Polar-MMV Screening Library” (2021).
The campaign covered roughly 48,000 compounds. About 13,000 (27%) showed an effect of 50% or more. The list shows a part of the results.

What follows are molecules tested on Wolbachia pipientis (assay: Anti-Wolbachia Cell-Based Screen). Conditions: 5 µM.
Assay type: functional
Set-up: scale not given: in the data most compounds retested in dose-response had high values

Row | SMILES | Percent Effect [%]
1 | CSc1ccc(C(=O)C2CCCN(C(=O)Cn3cnnn3)C2)cc1 (centres undefined) | -23.42
2 | CCN1C[C@H]2C3(CCN(S(=O)(=O)CC)CC3)CC[C@@]2(C(=O)N(C)C)C1.O=C(O)C(F)(F)F | -7.289
3 | CCC[C@H]1CN(S(=O)(=O)c2ccc(CC)s2)C[C@@H]1N | -3.149
4 | Cc1cc(CN(CCCO)c2ccccc2)on1 | -3.081
5 | CCCc1cc(C(=O)N[C@@H](CO)[C@@H](O)c2ccccc2)n(C)n1 | 130.2
6 | CCN(CC1CCOC1)C(=O)Cn1nnn(-c2cccs2)c1=O (centres undefined) | -8.505
7 | CCCS(=O)(=O)N1CCN(C(=O)CO)CC1 | 9.785
8 | CC(C)(C)CNC[C@H]1Cn2c(-c3ccccc3)cnc2CO1 | -15.45
9 | CCSc1ccccc1C(=O)N(CCOC)Cc1ccoc1 | 121.3
10 | CC(C)OCCS(=O)(=O)NC1CCN(C2CCCC2)C1 (centres undefined) | -4.658
11 | COc1c(CNC2CCC(O)CC2)c(C(C)C)nn1C (centres undefined) | 106.7
12 | CCc1oc(C(=O)NCCSc2ncn[nH]2)cc1CN1CCCC1 | 77
13 | O=C1CCCCN1CSc1nnnn1-c1ccc(Cl)cc1 | -1.778
14 | COc1ccc(C(=O)N2CCO[C@H]3[C@H](OCC4CC4)CC[C@@H]32)cc1F | -4.788
15 | N#Cc1ccccc1N1CCC(Nc2nccnc2C#N)CC1 | -4.6
16 | CN1CCO[C@@H]2CN(S(=O)(=O)c3ccccc3)CC[C@@H]2C1.O=C(O)C(F)(F)F | -5.775
17 | N#CCCN(Cc1ccco1)C(=O)COC1CCCCC1 | 5.394
18 | CCCc1cc(C(=O)N2Cc3cnc(C(C)(C)C)nc3C2)ccn1 | -16.23
19 | CN(C)C(=O)[C@@H]1CCO[C@@H]2CCN(c3ncccn3)C[C@H]21 | 1.087
20 | CS(=O)(=O)N1CCOCC2(CCN(c3cnccn3)CC2)C1 | -8.044
21 | Cc1cccn2cc(CN3CCCC(O)C3)nc12 (centres undefined) | -5.177
22 | CCn1c(CN2CCCC(O)(c3ccc(F)cc3)CC2)cnc1SC.O=C(O)CC(O)(CC(=O)O)C(=O)O (centres undefined) | 110.7
23 | Cc1nccn1[C@@H]1CC[C@@H](NC(=O)CCOc2ccccc2)[C@H]1O | 125.1
24 | N#Cc1ccnc(N2CCN(CC(O)c3c(F)cccc3F)CC2)c1 (centres undefined) | -15.75
25 | COc1ccc(CN2C[C@@H]3COC[C@]3(COc3cccnc3)C2)cc1.O=C(O)C(F)(F)F.O=C(O)C(F)(F)F | 13.03
26 | O=C1O[C@@H]2CN(Cc3ccccc3F)C[C@@H]2N1CCCN1CCOCC1 | 2.415

Row | SMILES | Percent Effect [%]
27 | Cc1n[nH]c(C)c1CCC(=O)N1CCc2c(nc[nH]c2=O)C1 | 106.7
28 | CCn1cc(C(=O)N2CCCC3(CCC(=O)N(CCC(C)C)C3)C2)cn1 (centres undefined) | 12.9
29 | Cc1ccc(-c2nc(C3CCN(C(=O)c4ccnn4C)CC3)no2)cn1 | 110.8
30 | O=C(NCCn1cnc(C2CCCC2)cc1=O)NCc1cccs1 | 5.486
31 | CS(=O)(=O)N1CCCC12CCCN(C(=O)c1ccc3[nH]ccc3c1)C2 (centres undefined) | 11.97
32 | CNC(=O)CCc1cc(C)nc(C2CCN(c3cnccn3)CC2)c1 | 163
33 | CC(C)c1nc(CNC(C(=O)N2CCOCC2)C(C)C)no1 (centres undefined) | -8.871
34 | CC(C)NC1CCc2c(ccc(=O)n2CC2CC2)C1.O=C(O)C(F)(F)F (centres undefined) | -1.359
35 | Cc1ccc(NC(=O)c2ccc(=O)n(CC(=O)Nc3nccs3)n2)cc1 | 101.8
36 | CC(NC(=O)Nc1ccc(OC2CCCC2)cc1)c1nc[nH]n1 (centres undefined) | 4.793
37 | C=C(C)COc1ccccc1CN1CCC(C(=O)NCC)C1 (centres undefined) | 91.68
38 | Cc1nn(C)c2c(N(C)Cc3cccs3)nc(C3CC3)nc12 | 84.71
39 | O=C1N(Cc2ccccc2F)CCCC12CCN(C1CCSCC1)C2 (centres undefined) | -13.98
40 | CC(O)CN(C)C(=O)Nc1ccn(-c2cccc(C(F)(F)F)c2)n1 (centres undefined) | -1.587
41 | C[C@@H]1CN(C(=O)CCc2nncn2C)C[C@@]1(O)C1CCC1 | -1.808
42 | CC(=O)N1[C@H](Cn2cncn2)C[C@@H]2CN(S(C)(=O)=O)CC[C@@H]21 | -6.775
43 | CCc1nc(C2CCCN2c2ncc(C(F)(F)F)cc2Cl)no1 (centres undefined) | 16.09
44 | CC(C)OC(=O)CC(NC(=O)CCn1cccn1)c1ccccc1 (centres undefined) | -19.71
45 | Cc1ccc2nc(C3CCN(CCO)CC3)nn2c1 | -22.16
46 | CCCC(=O)Nc1ccc2c(c1)C1(CCOCC1)CN2CCOC.O=C(O)C(F)(F)F | 114.8
47 | CCN(CC)Cc1ccc(C(=O)N2CCCC2c2cnn(C)c2)o1 (centres undefined) | 101.4
48 | Cc1n[nH]c(C)c1CN1CCC(c2cc(C(C)C)n[nH]2)CC1 | 7.572
49 | Cc1nn(C)c(N(C)C)c1CNCc1ccc(OCC(N)=O)cc1.Cl | 3.035
50 | CN(Cc1nnc2n1CCC2)C(=O)Cc1ccc2c(c1)OCCO2 | -1.07
51 | Cc1ccc(C(=O)N2CCCn3nc(CCC(=O)O)cc3C2)cc1Cl | 11.92
52 | CS(=O)(=O)NCc1cnc2n1CCN(Cc1ccsc1)CC2.O=C(O)C(F)(F)F | -2.337

Row | SMILES | Percent Effect [%]
53 | CNC(=O)[C@H]1CCS(=O)(=O)[C@@H]2CN(Cc3ccc(OC)cc3)C[C@H]12 | 0.06663
54 | CCN1CCCC1CNCc1cc2cc3c(cc2[nH]c1=O)OCCO3 (centres undefined) | 90.42
55 | COc1ccc(CCNC(C)c2ccc3[nH]c(=O)[nH]c3c2)cc1OC (centres undefined) | 106.6
56 | CC(C)(C)OC(=O)NCC1CCN(C(=O)c2cc(Cl)c[nH]2)CC1 | 10.1
57 | CN(Cc1ccc(C#N)cc1)C(=O)c1ccnc(OC2CCC2)c1 | -4.84
58 | CCc1cnc(N2CCC3(CC2)CCN(c2cnn(C)c2)C3=O)nc1 | -11.71
59 | COC(=O)c1ccc2nc(CO[C@H]3CN(CC4CC4)C[C@H]3F)[nH]c2c1 | 5.552
60 | Cc1cc(C)n(CC(C)NCc2nncn2C2CCCCC2)n1 (centres undefined) | -18.85
61 | O=S(=O)(CCCNC1CCc2ncnn2C1)c1ccccc1 (centres undefined) | 113.7
62 | CN(CCCc1cnn(C)c1)C(=O)Nc1cccc2[nH]ncc12 | -6.714
63 | Cc1nnsc1C(=O)N1CC[C@H](c2ccccc2)[C@@H]2[C@H]1CCCCN2C | 109
64 | CCCn1[nH]cc/c1=N\C(=O)CN1CCn2c(nnc2C2CC2)C1 | -10.08
65 | CCOc1ccc(CN2CCNC(C(=O)NC3CC3)C2)cc1CO (centres undefined) | -28.15
66 | COc1ccc(C)cc1C(=O)N1C[C@@H](CN(C)CCO)[C@@H](CO)C1 | -25.29
67 | CCOC(=O)[C@@H]1[C@@H](O)C(=O)N(C)C12CCN(C(=O)OC)CC2 | 81.26
68 | COCc1nnc(-c2cccc(C(=O)N(C(C)C)C3CCC3)c2)o1 | 24.51
69 | CCCc1nn(Cc2ccc(Br)s2)c(=O)o1 | 114.1
70 | Cc1cccc(CCC(=O)N2CCCC(c3cc(C(N)=O)[nH]n3)C2)c1 (centres undefined) | 2.373
71 | CCOc1ncccc1CNC(=O)N1CCCC1c1cc(C)no1 (centres undefined) | 3.544
72 | Cc1cc(N(Cc2ccccn2)C2CC2)n2nc(C(F)(F)F)nc2n1 | 23.9
73 | c1cc(C2CCCN2CC2CC2)n[nH]1 (centres undefined) | 189.2
74 | Cc1ccc(S(=O)(=O)N2CCN(CCC#N)CC2)s1 | 7.923
75 | Cc1ncc(CN(C)C2CCCN(CCc3ccccc3)C2)n1C (centres undefined) | -4.655
76 | CN(Cc1nnc2n1CCC2)C(=O)c1ccc(=O)n(C)n1 | -6.286
77 | NC(=O)c1cnc(NC2CCC(c3ccccc3)CC2)c(Cl)c1 (centres undefined) | -13.17
78 | CN(CC1(O)CCCN(Cc2cccc(F)c2F)C1=O)C1CCCCC1 (centres undefined) | 6.301

Row | SMILES | Percent Effect [%]
79 | Cc1cc(NCc2nnc3n2CCCCC3)n2nc(C)c(C)c2n1 | -13.55
80 | CCNc1ncc(C(=O)N2CCC(c3ccccc3C(=O)O)C2)cn1 (centres undefined) | -1.411
81 | FC(F)(F)c1cccc(CN2CCOC[C@H](Oc3cccnc3)C2)c1 | -1.353
82 | O=C1Nc2ccccc2NC12CCN(Cc1nnc(C3CC3)o1)CC2 | 10.49
83 | CCOC(C(=O)N1CCn2c(nnc2C(C)C)C1)c1ccccc1 (centres undefined) | -0.6295
84 | CCn1cc(NC(=O)C2CCN(CC(=O)N3CCOCC3)CC2)cn1 | -4.13
85 | CC(SCC(=O)NC(N)=O)c1ccc(Cl)cc1 (centres undefined) | 8.768
86 | Cc1ccc(C(=O)NCC(c2cnn(C)c2)N(C)C)c(O)c1 (centres undefined) | 194.8
87 | O=C([C@H]1COC[C@H]2CN(CC3CC3)C[C@H]21)N1CCOCC1 | 21.74
88 | CNC(=O)CSC(C)c1ccc(Br)cc1 (centres undefined) | -4.092
89 | Cc1cnn(CC2CN(Cc3nccn3C)CCO2)c1 (centres undefined) | -4.713
90 | CCOc1ccccc1NC(C)C(=O)N(C)Cc1cccc(F)c1 (centres undefined) | 13.58
91 | Cc1ccc([C@@H]2CN(C(=O)CCc3ccco3)C[C@H]2N(C)C)cc1 | -4.926
92 | CCn1ncc2c1C(COCC1CC1)N(Cc1c(C)noc1C)CC2.O=C(O)C(F)(F)F.O=C(O)C(F)(F)F (centres undefined) | -2.948
93 | CC(C)Oc1cc(N2C[C@H](C3CC3)[C@@H](N)C2)nc(N)n1 | 12.97
94 | O=C(NCc1cccs1)c1nc2c(o1)CN(C(=O)c1cccnc1)C2.O=C(O)C(F)(F)F | 7.988
95 | Clc1cccc2c3c([nH]c12)CCN(Cc1cc2n(n1)CCCNC2)C3 | -3.179
96 | CNC(=O)COc1cccc(CNCc2c(C)noc2C)c1 | -88.14
97 | N#Cc1ccc(NCC(=O)Nc2ncn(Cc3cccnc3)n2)cc1 | 2.258
98 | Cc1noc(-c2ccc(N3CCC(C(=O)N4CCCC4)CC3)nc2)n1 | -5.391
99 | COc1c(CNCc2ccccc2Cn2cccn2)c(C)nn1C | 10.98
100 | CN(C(=O)C1CCOCC1)[C@@H]1CCC[C@@H](N2CCOCC2)[C@@H]1O | 124.2
101 | CCC(CC)C(=O)NC1CCCc2nc(N3CCOCC3)ncc21 (centres undefined) | 97.19
102 | O=C(Nc1cnccn1)[C@H]1CO[C@H]2CCN(c3ncc(F)cn3)C[C@H]2C1.O=C(O)C(F)(F)F | 104.1
103 | CC(C)NC(=O)N1CCN(c2ccc(Cl)nn2)C(=O)C1 | 110.8
104 | CCCC(=O)N1CCc2c(CNS(C)(=O)=O)cncc2C1.Cl | 100.5
